{"source": "PubChem BioAssay AID1347172", "about": "(National Center for Advancing Translational Sciences (NCATS), 2019)", "note": "Inconclusive results are not listed. Unmarked numbers belong to inactive results. The source made the active and inactive calls. The call rests on the fitted dose curve; in most records, active means well fitted inhibition curve with a large enough effect; inconclusive means small, poorly fitted or top-dose-only effect; inactive means flat fitted curve, though single readings scatter."}
{"assay": "Secondary qRT-PCR qHTS assay for selected Zika virus inhibitors", "conditions": "Vero cells ZIKV infection, NS5 RNA qRT-PCR, 24 h; series mostly up to 32.6 µM; activity change, negative = inhibition: at the top concentration", "in_short": "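Vero cells were pretreated with compound, infected with ZIKV at MOI 1 for 3 h, washed, and incubated a further 21 h at 37C. Viral NS5 RNA was quantified by TaqMan qRT-PCR, and copy numbers were normalized to vehicle-treated cells.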", "units": {"activity change, negative = inhibition": "%"}}
{"smiles": "Cc1nc(C2CCCCC2)c(-c2ccc(S(N)(=O)=O)c(F)c2)o1", "activity change, negative = inhibition": -1.51}
{"smiles": "CN(C)[C@@H]1C(=O)C(C(N)=O)=C(O)[C@@]2(O)C(=O)C3=C(O)c4c(O)ccc(Cl)c4[C@@H](O)[C@H]3C[C@@H]12", "activity change, negative = inhibition": -4.42}
{"smiles": "N#CC1C(=O)Nc2scc(-c3ccc(-c4ccccc4O)cc3)c2C1=O", "note": "(stereo not drawn)", "activity change, negative = inhibition": -0.434}
{"smiles": "CC(C)c1ccc2c(c1)c(SC(C)(C)C)c(CC(C)(C)C(=O)O)n2Cc1ccc(Cl)cc1", "Potency": "10 µM (active)"}
{"smiles": "O=C(O)Cc1cccc(OCCCN(Cc2cccc(C(F)(F)F)c2Cl)CC(c2ccccc2)c2ccccc2)c1", "Potency": "14.1 µM (active)"}
{"smiles": "CCOc1ccc(-c2cc(NC(=O)c3c(F)cccc3F)c(C(=O)O)s2)cc1", "activity change, negative = inhibition": -11.2}
{"smiles": "CC(C)c1onc(-c2c(Cl)cccc2Cl)c1COc1ccc(/C=C/c2cccc(C(=O)O)c2)c(Cl)c1", "Potency": "11.2 µM (active)"}
{"smiles": "CCCCCCCOc1cc2c(cc1/C(C)=C/c1ccc(C(=O)O)cc1)C(C)(C)CCS2(=O)=O", "Potency": "14.1 µM (active)"}
{"smiles": "O=S(=O)(Nc1cc(Cl)c(Oc2cnc3ccccc3c2)c(Cl)c1)c1ccc(Cl)cc1Cl", "Potency": "22.4 µM (active)"}
{"smiles": "COc1cc(C(=O)NS(=O)(=O)c2ccccc2C)ccc1Cc1cn(C)c2ccc(NC(=O)OC3CCCC3)cc12", "activity change, negative = inhibition": 0.303}
{"smiles": "N#CC1(c2cccc(C(=O)Nc3cc(Oc4ccc5nc(NC(=O)C6CC6)sc5n4)ccc3F)c2Cl)CC1", "activity change, negative = inhibition": 3.94}
{"smiles": "O=C(O)C1(Cc2cccc(Nc3nccs3)n2)CCC(Oc2cccc(Cl)c2F)CC1", "note": "(stereo not drawn)", "activity change, negative = inhibition": -14.6}
{"smiles": "COc1cc(C(=O)O)ccc1NC(=O)[C@@H]1N[C@@H](CC(C)(C)C)[C@](C#N)(c2ccc(Cl)cc2F)[C@H]1c1cccc(Cl)c1F", "Potency": "12.6 µM (active)"}
